Measured values published in ChEMBL document CHEMBL1961873, “Compounds: GSK PKIS; Assays: Nanosyn kinase panel” (2012).

Tests used:
[1] = system: Proto-oncogene tyrosine-protein kinase receptor Ret (Homo sapiens), P07949 [Y791F]; settings: at 1 µM
[2] = biological target: Macrophage-stimulating protein receptor (Homo sapiens) (UniProt Q04912); settings: at 0.1 µM
[3] = biological target: Macrophage-stimulating protein receptor (Homo sapiens) (UniProt Q04912); settings: at 1 µM
[4] = biological target: Proto-oncogene tyrosine-protein kinase ROS (Homo sapiens) (UniProt P08922); settings: at 0.1 µM
[5] = biological target: Proto-oncogene tyrosine-protein kinase ROS (Homo sapiens) (UniProt P08922); settings: at 1 µM
[6] = biological target: Proto-oncogene tyrosine-protein kinase Src (Homo sapiens) (UniProt P12931); settings: at 0.1 µM
Proto-oncogene tyrosine-protein kinase Src (Homo sapiens), sequence (P12931 2-536 limits assumed): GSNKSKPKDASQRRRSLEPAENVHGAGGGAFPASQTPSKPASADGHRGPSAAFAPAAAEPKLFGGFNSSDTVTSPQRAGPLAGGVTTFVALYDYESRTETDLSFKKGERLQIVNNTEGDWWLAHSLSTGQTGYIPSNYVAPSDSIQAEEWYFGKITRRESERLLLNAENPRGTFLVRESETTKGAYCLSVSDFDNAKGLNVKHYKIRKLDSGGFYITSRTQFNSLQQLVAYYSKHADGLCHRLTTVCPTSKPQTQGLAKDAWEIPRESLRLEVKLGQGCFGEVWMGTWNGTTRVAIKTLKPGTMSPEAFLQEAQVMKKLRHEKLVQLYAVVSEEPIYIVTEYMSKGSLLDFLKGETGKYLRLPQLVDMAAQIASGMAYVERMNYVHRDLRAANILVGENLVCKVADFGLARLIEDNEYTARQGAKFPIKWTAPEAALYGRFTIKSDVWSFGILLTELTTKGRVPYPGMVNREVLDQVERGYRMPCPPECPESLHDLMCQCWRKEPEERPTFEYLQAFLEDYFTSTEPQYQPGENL

[7] = biological target: Proto-oncogene tyrosine-protein kinase Src (Homo sapiens) (UniProt P12931); settings: at 1 µM
[8] = biological target: Tyrosine-protein kinase Srms (Homo sapiens) (UniProt Q9H3Y6); settings: at 0.1 µM
Tyrosine-protein kinase Srms (Homo sapiens), sequence (Q9H3Y6 whole entry): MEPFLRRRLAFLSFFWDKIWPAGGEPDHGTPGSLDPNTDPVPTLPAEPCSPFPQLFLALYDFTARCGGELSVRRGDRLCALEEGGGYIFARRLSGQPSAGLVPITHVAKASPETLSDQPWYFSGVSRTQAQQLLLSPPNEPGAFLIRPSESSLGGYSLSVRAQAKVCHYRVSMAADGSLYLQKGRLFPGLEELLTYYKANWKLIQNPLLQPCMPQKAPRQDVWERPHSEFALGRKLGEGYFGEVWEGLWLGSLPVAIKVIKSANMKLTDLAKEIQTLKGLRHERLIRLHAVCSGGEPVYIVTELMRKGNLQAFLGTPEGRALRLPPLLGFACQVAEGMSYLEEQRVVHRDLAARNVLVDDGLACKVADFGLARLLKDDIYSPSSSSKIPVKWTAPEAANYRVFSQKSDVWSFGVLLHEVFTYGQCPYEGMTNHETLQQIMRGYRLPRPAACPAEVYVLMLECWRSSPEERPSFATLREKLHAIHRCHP

[9] = biological target: Tyrosine-protein kinase Srms (Homo sapiens) (UniProt Q9H3Y6); settings: at 1 µM
[10] = biological target: Tyrosine-protein kinase SYK (Homo sapiens) (UniProt P43405); settings: at 0.1 µM;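 further: reported percentages are mean inhibition values for SYK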

Proto-oncogene tyrosine-protein kinase receptor Ret (Homo sapiens), P07949 [Y791F], sequence (P07949 whole entry Y791F): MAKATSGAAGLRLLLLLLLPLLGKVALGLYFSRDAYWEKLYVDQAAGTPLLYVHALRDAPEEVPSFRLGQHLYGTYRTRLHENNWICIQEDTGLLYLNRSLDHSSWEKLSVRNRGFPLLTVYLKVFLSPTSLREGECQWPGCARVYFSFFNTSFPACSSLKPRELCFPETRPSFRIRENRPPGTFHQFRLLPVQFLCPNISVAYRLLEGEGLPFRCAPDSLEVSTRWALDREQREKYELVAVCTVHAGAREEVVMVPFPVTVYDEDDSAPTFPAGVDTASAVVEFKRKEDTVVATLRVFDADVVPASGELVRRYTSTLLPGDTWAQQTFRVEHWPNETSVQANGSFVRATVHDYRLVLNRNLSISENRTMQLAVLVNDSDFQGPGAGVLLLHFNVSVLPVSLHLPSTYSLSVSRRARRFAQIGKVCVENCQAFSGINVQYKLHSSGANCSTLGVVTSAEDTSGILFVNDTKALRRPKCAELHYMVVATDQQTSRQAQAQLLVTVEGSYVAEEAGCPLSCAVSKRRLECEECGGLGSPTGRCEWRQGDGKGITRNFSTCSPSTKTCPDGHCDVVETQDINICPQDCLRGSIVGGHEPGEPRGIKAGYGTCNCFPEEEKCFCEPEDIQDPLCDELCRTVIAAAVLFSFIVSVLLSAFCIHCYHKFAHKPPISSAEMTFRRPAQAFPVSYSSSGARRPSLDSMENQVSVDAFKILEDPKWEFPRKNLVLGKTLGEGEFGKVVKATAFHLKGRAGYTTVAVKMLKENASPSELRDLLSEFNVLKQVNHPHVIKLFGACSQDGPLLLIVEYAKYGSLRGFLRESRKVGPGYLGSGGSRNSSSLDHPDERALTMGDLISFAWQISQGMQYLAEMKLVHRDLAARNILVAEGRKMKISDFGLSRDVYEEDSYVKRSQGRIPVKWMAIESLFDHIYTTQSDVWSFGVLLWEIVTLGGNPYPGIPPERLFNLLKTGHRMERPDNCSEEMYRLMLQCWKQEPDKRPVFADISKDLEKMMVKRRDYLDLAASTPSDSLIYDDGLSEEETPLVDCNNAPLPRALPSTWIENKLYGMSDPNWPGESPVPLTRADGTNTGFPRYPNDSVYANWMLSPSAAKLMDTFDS
Macrophage-stimulating protein receptor (Homo sapiens), sequence (Q04912 25-304 limits assumed): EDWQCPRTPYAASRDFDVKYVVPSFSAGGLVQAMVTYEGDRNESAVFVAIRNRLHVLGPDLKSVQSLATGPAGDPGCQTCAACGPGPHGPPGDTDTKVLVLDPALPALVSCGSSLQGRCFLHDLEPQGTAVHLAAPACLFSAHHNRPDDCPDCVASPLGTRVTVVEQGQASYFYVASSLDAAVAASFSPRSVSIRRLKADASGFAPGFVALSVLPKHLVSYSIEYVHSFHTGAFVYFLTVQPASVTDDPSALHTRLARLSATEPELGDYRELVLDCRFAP
Macrophage-stimulating protein receptor (Homo sapiens), sequence (Q04912 310-1400 limits assumed): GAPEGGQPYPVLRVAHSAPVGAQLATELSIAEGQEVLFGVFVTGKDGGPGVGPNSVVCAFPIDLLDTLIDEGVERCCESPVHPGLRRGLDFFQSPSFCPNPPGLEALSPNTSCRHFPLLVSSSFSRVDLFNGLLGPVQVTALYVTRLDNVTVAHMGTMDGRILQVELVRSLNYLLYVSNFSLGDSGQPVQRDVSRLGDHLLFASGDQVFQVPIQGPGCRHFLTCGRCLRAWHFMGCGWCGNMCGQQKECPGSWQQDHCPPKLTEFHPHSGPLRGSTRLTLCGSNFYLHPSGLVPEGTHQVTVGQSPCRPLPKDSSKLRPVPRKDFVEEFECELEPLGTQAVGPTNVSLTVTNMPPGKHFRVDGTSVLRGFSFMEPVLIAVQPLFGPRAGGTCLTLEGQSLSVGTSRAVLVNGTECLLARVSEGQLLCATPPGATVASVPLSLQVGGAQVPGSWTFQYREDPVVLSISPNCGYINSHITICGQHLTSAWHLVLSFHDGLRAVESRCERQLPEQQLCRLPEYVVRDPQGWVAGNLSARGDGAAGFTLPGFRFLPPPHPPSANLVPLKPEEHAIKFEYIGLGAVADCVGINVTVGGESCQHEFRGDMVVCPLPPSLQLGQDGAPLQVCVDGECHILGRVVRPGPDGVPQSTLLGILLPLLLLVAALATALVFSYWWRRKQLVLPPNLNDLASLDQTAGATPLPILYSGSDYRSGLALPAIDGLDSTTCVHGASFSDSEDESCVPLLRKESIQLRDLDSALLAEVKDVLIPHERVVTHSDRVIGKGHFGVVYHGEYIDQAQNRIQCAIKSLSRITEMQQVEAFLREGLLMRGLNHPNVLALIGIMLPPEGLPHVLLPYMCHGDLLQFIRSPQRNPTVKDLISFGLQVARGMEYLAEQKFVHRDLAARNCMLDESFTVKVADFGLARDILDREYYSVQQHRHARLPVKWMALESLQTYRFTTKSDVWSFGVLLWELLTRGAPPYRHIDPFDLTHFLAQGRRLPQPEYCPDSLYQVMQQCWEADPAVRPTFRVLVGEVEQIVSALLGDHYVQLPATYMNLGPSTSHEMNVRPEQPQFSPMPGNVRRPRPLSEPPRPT

| Compound | inhibition [1] | inhibition [2] | inhibition [3] | inhibition [4] | inhibition [5] | inhibition [6] | inhibition [7] | inhibition [8] | inhibition [9] | inhibition [10] |
| --- | --- | --- | --- | --- | --- | --- | --- | --- | --- | --- |
| CCS(=O)(=O)c1ccc(OC)c(Nc2ncc(-c3cccc(C(C)=O)c3)o2)c1 | 39.2% | -2.76% | 3.79% | 3.34% | 16.5% | 16.3% | 70.7% | 0.94% | 17.7% | -5.14% |
| COc1ccc(Nc2ncc(-c3ccccc3)o2)cc1OC | 27.2% | -0.4% | 5.46% | 7.2% | 24.5% | 12.2% | 54% | 0.67% | 2.69% | 4.52% |
| N#Cc1ccc2c(-c3ccnc(NC4CC4)n3)c(-c3ccc(F)cc3)nn2c1 | 10.8% | 2.34% | 0.41% | 1.21% | 1.91% | 2.91% | 3.58% | 0.49% | -0.99% | 0.61% |
| CCCNc1cccc(-n2ncc3c(N/N=C/c4ccncc4)ncnc32)c1 | 65.2% | 11.7% | 57.9% | 6.09% | 33.4% | 19.5% | 81.8% | 4.26% | 7.86% | 3.8% |
| CC1(C)CC(n2cnc(-c3ccc(F)cc3)c2-c2ccnc(N)n2)CC(C)(C)N1 | 1.67% | 2.97% | 5.62% | 5.01% | 7.73% | -1.43% | 5.26% | 0.52% | -1.76% | -1.03% |
| Cc1cc(O)cc(C)c1/C=C/c1cncc(C(N)=O)c1 | 8.63% | 1.41% | 4.46% | 4.48% | 6.31% | 5.55% | 54.2% | 5.08% | 31.6% | -0.5% |
| CCS(=O)(=O)c1ccc(OC)c(Nc2ncc(-c3cccc(F)c3)o2)c1 | 56.6% | 10.3% | 6.8% | 8.05% | 27.5% | 49.4% | 89.3% | 3.47% | 18.5% | 0.45% |
| COc1ccc(-c2nn3ncccc3c2-c2ccnc(Nc3ccc(F)c(F)c3)n2)cc1 | 19.1% | 1.18% | 2.96% | 6.57% | 9.74% | 3.58% | 19.4% | -2.81% | 1.37% | -2.45% |
| O=C(O[C@H]1CN[C@H](C#Cc2cc3ncnc(Nc4ccc5c(ccn5Cc5cc(F)ccc5F)c4)c3s2)C1)N1CCOCC1 | 19.6% | -0.04% | 7.89% | 5.19% | 6.27% | 0.52% | 8.86% | -2.61% | -3.38% | -0.55% |
| CC1=C(C(=O)Nc2ccc3[nH]ncc3c2)C(c2ccc(F)cc2)N=C(c2ccc(C(F)(F)F)nc2)N1 (stereo not given) | 43% | 7.5% | 5.38% | 4.98% | 14.9% | -1.49% | 9.03% | 1.74% | 1.21% | 3.11% |
| COc1cccc(Nc2nccc(-c3cnn4ncccc34)n2)c1 | 24% | 6.23% | 15.1% | 38.2% | 71.1% | 7.33% | 41.6% | 1.25% | -1.9% | -0.98% |
| COc1cc(N2CCN(C(C)C)CC2)ccc1Nc1nc(Nc2cccc3ncccc23)c2cc[nH]c2n1 | 14.2% | -0.12% | 1.56% | 7.82% | 45.3% | 2% | 0.42% | 0.04% | 0.63% | -1.08% |
| NS(=O)(=O)c1cccc(N/C=C2\C(=O)Nc3ccccc32)c1 | 34.3% | -4.07% | 7.57% | 5.69% | 9.87% | 1.93% | 12.9% | -0.1% | -1.56% | -6.93% |
| CCn1c(-c2nonc2N)nc2cncc(C(=O)NCCNC)c21 | 12.2% | 1.51% | 1.07% | 3.34% | 14% | 8.77% | 6.62% | -2.48% | -2.36% | -1.48% |
| Cn1c(-c2nonc2N)nc2cnccc21 | 7.82% | 5.57% | -0.92% | 2.77% | 3.73% | -0.58% | 6.9% | 0.1% | 4.56% | -1.4% |
| O=C(O[C@H]1CN[C@H](C#Cc2cc3ncnc(Nc4ccc(OCc5cccc(F)c5)c(Cl)c4)c3s2)C1)N1CCOCC1 | 7.29% | 1.25% | 12.9% | 6.55% | 8.8% | -0.25% | 11.3% | -2.71% | -2.76% | -7% |

| Compound | inhibition [1] | inhibition [2] | inhibition [3] | inhibition [4] | inhibition [5] | inhibition [6] | inhibition [7] | inhibition [8] | inhibition [9] | inhibition [10] |
| --- | --- | --- | --- | --- | --- | --- | --- | --- | --- | --- |
| Cc1ccc(-c2cc3c(NC(=O)C4CC4)ncnc3o2)cc1 | 12.9% | -0.25% | 11.4% | 11.1% | 16.3% | 1.85% | 24.4% | -1.85% | -5.36% | -5.27% |
| CNC(=O)c1cncc(/C=C/c2ccccc2C)c1 | 12.3% | 1.43% | 5.25% | 4.35% | 5.86% | 8.47% | 13.7% | 1.18% | 0.97% | -0.75% |
| Cc1nnc(-c2cccc(-c3ccc(C(=O)NCC4CC4)cc3)c2)o1 | 14.4% | 3.19% | 8.29% | 5.45% | 6.04% | 12.5% | 10.2% | -2.52% | 2.96% | -3.49% |
| CC(C)c1ccc(-c2cc(-c3c[nH]nc3-c3ccccn3)ccn2)cc1 | 4.31% | -5.99% | 3.62% | 2.06% | 1.81% | 1.53% | 0.23% | 0.28% | -0.57% | 2.53% |
| CN1CCC(n2cnc(-c3ccc(F)cc3)c2-c2ccnc(NCCO)n2)CC1 | 15.2% | -0.99% | -1.06% | 6.65% | 2.72% | 2.31% | 7.94% | -0.64% | -0.42% | -2.08% |
| COc1cccc(-n2ncc3c(N/N=C/c4ccc(C(=O)NCCN(C)C)cc4)ncnc32)c1 | 72.4% | 28.8% | 66.3% | 11.2% | 41.7% | 65% | 89.7% | 2.52% | 19.9% | -2.88% |
| Fc1cccc(COc2ccc(Nc3ncncc3C#Cc3ccccc3)cc2Cl)c1 | 15.1% | 1.12% | 1.28% | 7.63% | 4.43% | 4.7% | 9.06% | -1.92% | -0.3% | -5.72% |
| COc1ccc2ncn(-c3cc(O[C@H](C)c4ccccc4C(F)(F)F)c(C(N)=O)s3)c2c1 | 4.51% | -2.2% | 0.45% | 2.67% | 3.29% | -2.12% | -0.06% | 3.94% | 1.04% | -1.01% |
| COC(=O)Nc1nc2ccc(Oc3ccc(NC(=O)Nc4cc(C(F)(F)F)ccc4F)cc3)cc2s1 | 83.2% | 1.92% | 1.28% | 1.61% | 7.35% | 0.46% | 26.9% | 0.28% | -0.86% | 0.09% |
| COc1cc(N2CCN(C(C)C)CC2)ccc1Nc1nc(Nc2cccc(F)c2C(=O)O)c2cc[nH]c2n1 | 11.6% | 0.36% | 2.96% | 13.8% | 54.7% | -3.89% | 8.5% | -1.76% | 5.01% | -4.66% |
| N#Cc1cccc(Nc2ncc(-c3ccccc3)o2)c1 | 10.8% | -0.08% | -1.06% | 2.33% | 3.19% | 6.64% | 19.9% | 2.21% | 2.55% | 1.05% |
| NS(=O)(=O)c1ccc(N/N=C2\C(=O)Nc3ccc(C(=O)NCc4ccncc4)cc32)cc1 | 51.9% | 1.31% | 7.54% | 3.91% | 4.83% | 2.77% | 29.2% | 0.62% | 1.01% | -2.4% |
| O=C(O[C@H]1CN[C@H](C#Cc2cc3ncnc(Nc4ccc5c(cnn5Cc5ccccc5)c4)c3s2)C1)N1CCOCC1 | 8.34% | 0.29% | 2.37% | 1.38% | -0.29% | 0.01% | -0.98% | -0.4% | 2.01% | 0.27% |
| COc1cc(Nc2ncc(-c3ccccc3)o2)cc(OC)c1 | 13.2% | 4.66% | -0.05% | 3.98% | 11.9% | 14.9% | 49.7% | 2.58% | 3.5% | -2.45% |
| CNC(=O)c1ncccc1Nc1nc(Nc2cc3c(cc2OC)CCCN3C(=O)CN(C)C)nc2[nH]ccc12 | 27.1% | -2.25% | 6.45% | 83.4% | 87.7% | 0.68% | 8.9% | 0.09% | -0.71% | -1.3% |
